MARV entry inh: qHTS for Inhibitors of binding or entry into cells for Marburg Virus | Marburg virus pseudotype entry/binding inhibition, cell-based | hit rate 6.5% among 18,000 | Potency, µM (top dose mostly 49.2 µM), without a hit: at the highest dose activity change, negative = inhibition, most hits filed as inhibitors | AID 720532, 2013
LASV entry inh: qHTS for Inhibitors of binding or entry into cells for Lassa Virus; Lassa virus pseudotyped entry inhibition, cell-based qHTS; Potency, µM (highest dose often 49.2 µM), inactives show top-dose activity change, negative = inhibition, hits mostly inhibitors; hit rate 4.1% among 18,000; AID 720533, 2013
* = called active by the depositor; ! = not active in a repeat; [ ] = dose if it differs, or a comment. Most compounds without a hit are left out; they make up all but 8% or so of the library. The call rests on the fitted dose curve; tested in HEK293 cells. On the % scale 0 is the no-effect control and ±100 the full control effect; potency means the concentration at half of the fitted maximal effect.

How did CC(C)=CCCC1(C)C=Cc2c(O)c3c(c(CC=C(C)C)c2O1)OC12C(CC4CC1C(C)(C)OC2(C/C=C(/C)C(=O)O)C4O)C3=O (stereo unspecified) do in these assays?
MARV entry inh: 3%; LASV entry inh: 10µM*

How did Cc1cccc(Nc2ncc(-c3ccccc3)o2)c1 do in these assays?
MARV entry inh: -19%

How did CN1C=CC(=O)[C@@H](O)[C@@H]1c1ccccc1Br do in these assays?
MARV entry inh: 5%; LASV entry inh: 20%

Results for CCC(=O)O[C@H]1[C@H](O[C@@H]2[C@@H](C)[C@H](O[C@H]3C[C@@](C)(OC)[C@@H](O)[C@H](C)O3)[C@@H](C)C(=O)O[C@H](CC)[C@@](C)(O)[C@H](O)[C@@H](C)C(=O)[C@H](C)C[C@@]2(C)O)O[C@H](C)C[C@@H]1N(C)C ?
MARV entry inh: 10µM*; LASV entry inh: 25µM*

Results for CCCC[C@H]1CN2[C@H](c3ccc(Br)cc3)[C@H](C)CC[C@H]2C(=O)O1 ?
MARV entry inh: 2%[8.59 µM]; LASV entry inh: 8%[8.59 µM]

Results for CN1CCN(C(c2ccccc2)c2ccccc2)CC1 ?
MARV entry inh: 11µM*!; LASV entry inh: 11µM*!

Results for N#Cc1cccc(-c2nc(N3CCNCC3)c3ccccc3n2)c1 ?
MARV entry inh: 16µM*; LASV entry inh: -1%

What do the screens show for `CC(=O)Nc1ccccc1-c1nc(CNC(=O)c2ccc(C)cc2)c(C)o1`?
MARV entry inh: -6%; LASV entry inh: 4%

Results for OC[C@H]1O[C@H](C#Cc2ccc(F)cc2F)C=C[C@H]1O ?
MARV entry inh: inconclusive; LASV entry inh: -16%[8.59 µM]

How did CCN1C(=NCc2cc(OC)c(OC)c(OC)c2)NC(c2cccc(F)c2)C(C(=O)OC)=C1C (stereo unspecified) do in these assays?
MARV entry inh: -5%[8.59 µM]; LASV entry inh: 22%[8.59 µM]

How did CCN1C(=NCc2ccco2)N[C@@H](CCc2ccccc2)[C@H](C(=O)OC)[C@H]1C do in these assays?
MARV entry inh: 33%[8.59 µM]; LASV entry inh: 43%[8.59 µM]

How did CCCCC[C@H](O)/C=C/[C@@H]1[C@H](C/C=C\CCCC(=O)O)[C@@H](O)C[C@H]1O do in these assays?
MARV entry inh: 2%; LASV entry inh: -17%

How did c1ccc2c(c1)CCCc1cc(NCCN3CCOCC3)nnc1-2 do in these assays?
MARV entry inh: 5%[17.8 µM]; LASV entry inh: 24%[17.8 µM]

What do the screens show for `Cc1cc(C(=O)Nc2ccccc2-c2nc(CNC(=O)c3ccc(F)cc3F)c(C)o2)c(C)o1`?
MARV entry inh: -10%; LASV entry inh: 2%

What do the screens show for `CC(=O)N[C@H](Cc1c[nH]c2ccccc12)C(N)=O`?
MARV entry inh: 19%; LASV entry inh: 8%

How did COc1ccc(C(OCCN2CCC[C@H](C(=O)O)C2)(c2ccc(OC)cc2)c2ccc(OC)cc2)cc1 do in these assays?
MARV entry inh: -25%; LASV entry inh: 4.5µM*

Results for OCCc1ccccc1 ?
MARV entry inh: 5%; LASV entry inh: -5%

Results for COc1cc(-c2coc3cc(OC)c(OC)c(OC)c3c2=O)cc(OC)c1OC ?
MARV entry inh: 2%; LASV entry inh: -11%

Results for COc1cc2c(cc1O)-c1c(O)c(OC)cc3c1[C@H](C2)N(C)CC3 ?
MARV entry inh: -28%; LASV entry inh: 4%

How did CCCCCCCCCOc1ccc2[nH]cc(CCN)c2c1 do in these assays?
MARV entry inh: 10µM*; LASV entry inh: 35µM*!

What do the screens show for `O[C@@H](c1cc(C(F)(F)F)nc2c(C(F)(F)F)cccc12)[C@H]1CCCCN1`?
MARV entry inh: 10µM*; LASV entry inh: 28µM*

How did C[C@H](NCCC(c1ccccc1)c1ccccc1)c1ccccc1 do in these assays?
MARV entry inh: 10µM*; LASV entry inh: inconclusive

How did CCN(CC)CCOc1ccc(C(O)(Cc2ccc(Cl)cc2)c2ccc(C)cc2)cc1 (stereo unspecified) do in these assays?
MARV entry inh: 3.5µM*; LASV entry inh: 25µM*

Results for COc1ccccc1CNc1ncnc2ccc(-c3ccc(N(C)C)cc3)cc12 ?
MARV entry inh: -28%; LASV entry inh: inconclusive

What do the screens show for `Cn1cc(C2=C(c3cn(C4CCN(Cc5ccccn5)CC4)c4ccccc34)C(=O)NC2=O)c2ccccc21`?
MARV entry inh: 7.1µM*; LASV entry inh: inconclusive

What do the screens show for `Oc1ccc2c3c1O[C@H]1c4[nH]c5ccccc5c4C[C@]4(O)[C@H](C2)N(CC2CC2)CC[C@@]314`?
MARV entry inh: 22µM*; LASV entry inh: inconclusive

What do the screens show for `CCN[C@@H]1C[C@H](N)[C@@H](OC2OC(CN)=CCC2N)[C@H](O)[C@H]1O[C@H]1OC[C@](C)(O)[C@H](NC)[C@H]1O` (stereo partly specified)?
MARV entry inh: 12%; LASV entry inh: 0%[17.8 µM]

How did COc1cccc(C(=O)N2CCc3c(C(=O)NC(C)c4ccco4)c(OC)cc(=O)n3CC2)c1OC (stereo unspecified) do in these assays?
MARV entry inh: 11%; LASV entry inh: -1%

Results for CSCC[C@H](N)C(=O)N[C@@H](C)C(=O)NCC(=O)N[C@@H](CCCN=C(N)N)C(=O)N[C@@H](CO)C(=O)NCC(=O)N[C@@H](CC(=O)O)C(=O)N[C@@H](CO)C(=O)N[C@@H](CC(=O)O)C(=O)N[C@@H](CCC(=O)O)C(=O)N[C@@H](CC(=O)O)C(=O)N[C@@H](CC(C)C)C(=O)N[C@@H](CC(C)C)C(=O)N[C@@H](CCCCN)C(=O)N[C@@H](C)C(=O)N[C@H](C(=O)O)C(C)C ?
MARV entry inh: 4%; LASV entry inh: -12%

Results for COC(=O)[C@]1(C=C2c3ccccc3C[C@H](OC)[C@@H]2C)[C@@H]2CC=C[C@@H]21 ?
MARV entry inh: -8%[8.59 µM]; LASV entry inh: -6%[8.59 µM]

How did C=CC[C@@](C(C)=O)(C(=O)OC)[C@@H](NC(=O)OC)c1ccccc1 do in these assays?
MARV entry inh: -3%[8.59 µM]; LASV entry inh: -15%[8.59 µM]

What do the screens show for `CC(Oc1cc(-n2cnc3ccc(OCC4CCN(C)CC4)cc32)sc1C(N)=O)c1ccccc1C(F)(F)F` (stereo unspecified)?
MARV entry inh: 1.4µM*

What do the screens show for `C[C@@H]1CC[C@H]2C(=O)N(Cc3ccccc3)C[C@H](O)CN2[C@H]1c1ccc(Br)cc1`?
MARV entry inh: -24%[8.59 µM]; LASV entry inh: 3%[8.59 µM]

Results for FC(F)(F)c1ccc(-c2nc(-c3ccccc3)oc2NCc2ccccc2)cc1 ?
MARV entry inh: -7%[8.59 µM]; LASV entry inh: inconclusive

How did O=C(c1cccs1)N1C[C@@H](n2cc(-c3ccc(F)cc3)nn2)[C@@H](O)C[C@@H]1c1ccc(Cl)cc1 do in these assays?
MARV entry inh: inconclusive; LASV entry inh: -27%

Results for Cc1cnc(-n2ncc(C(=O)NCCc3cccnc3)c2C)nc1-c1ccc(F)cc1 ?
MARV entry inh: inconclusive; LASV entry inh: -13%

Results for CC(=O)OC1(c2ccccc2)CCN(CCc2ccccc2)CC1 ?
MARV entry inh: inconclusive; LASV entry inh: -24%[107 µM]

How did CCC(OC(C)=O)C(CC(C)NC)(c1ccccc1)c1ccccc1 (stereo unspecified) do in these assays?
MARV entry inh: 7.9µM*; LASV entry inh: 40µM*

What do the screens show for `CC(=O)CCC(=O)O`?
MARV entry inh: -1%; LASV entry inh: 7%

How did O=C(c1ccc(Nc2nccc(-c3cc4ccccc4s3)n2)cc1)N1CCC(N2CCCC2)CC1 do in these assays?
MARV entry inh: 2.2µM*; LASV entry inh: inconclusive

What do the screens show for `COC1C[C@@H](O[C@@H]2C(C)C(=O)OC(C)C(C)[C@H](OC(C)=O)C(C)C(=O)[C@@]3(CO3)CC(C)C(OC3OC(C)CC(N(C)C)[C@H]3OC(C)=O)C2C)OC(C)[C@@H]1OC(C)=O` (stereo partly specified)?
MARV entry inh: -1%; LASV entry inh: 4%

How did C=CCOC(=O)N[C@@H](c1coc2ccccc2c1=O)[C@@H](C)C=CCC(=O)OC do in these assays?
MARV entry inh: -3%[8.59 µM]; LASV entry inh: -11%[8.59 µM]

How did CN1CCC(CN2c3ccccc3Sc3ccccc32)C1 (stereo unspecified) do in these assays?
MARV entry inh: 10µM*; LASV entry inh: 16µM*
